Measured values: PubChem BioAssay (Tox21)
A number with no mark means an inactive call. Results filed as inconclusive are left out. Activity calls are given as the source filed them. Calls come from the whole dose curve; as a rule, active = well fitted cell-killing curve with a large enough effect in the repeat runs; inconclusive = weak or mixed curves, or effect the other way; inactive = flat fitted curve, though single readings scatter.
% is set by controls: 0 for no effect and ±100 for the full control effect.
Note: nearly all actives have a fitted effect of over 50% in size.

Experiment: qHTS assay to identify small molecule HDAC inhibitors - cell viability counter screen (AID 1259365)
Conditions: HCT-116 viability, CellTiter-Glo ATP luminescence, 2 h; series mostly up to 92.4 µM; activity change, negative = cytotoxicity: at the top concentration
Summary of the method: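 After overnight seeding at 1,500 cells per well, wild-type HCT-116 cultures took up compounds in DMSO for 2hr at 37 C. Viable cell content came from luminescence with CellTiter-Glo.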
With `O=C=Nc1cccc(C(F)(F)F)c1` the “activity change, negative = cytotoxicity” value was -7.91%. For `CCCCCCCC/C=C\CCCCCCCCCCCC(=O)O`, the “activity change, negative = cytotoxicity” value was 2.35%. In the case of `CC(=O)OCC(=O)NCCCOc1cccc(CN2CCCCC2)c1`, the “activity change, negative = cytotoxicity” value is reported as 0.537% [at 42.5 µM]. In the case of `O=C1Cc2cc(Cl)ccc2N1`, the “activity change, negative = cytotoxicity” value is reported as 5.56% [at 42.5 µM]. In the case of `C/C=C(/C(=C/C)c1ccc(O)cc1)c1ccc(O)cc1`, the “activity change, negative = cytotoxicity” value is reported as 3.11% [at 42.5 µM]. With `Cc1cc(O)c(C)c(C)c1O` the “activity change, negative = cytotoxicity” value was 0.908% [at 42.5 µM]. In the case of `C/C=C/C=C/C=O`, the “activity change, negative = cytotoxicity” value is reported as 1.47%. In the case of `CN(C)CCN1C(=O)c2ccccc2N(C)c2ccccc21`, the “activity change, negative = cytotoxicity” value is reported as -1.6% [at 42.5 µM]. For `CCCCCCC(C)(C)C(=O)O`, the “activity change, negative = cytotoxicity” value was -0.401%. For `C=C1C[C@@]23CC[C@H]4[C@@](C)(CCC[C@@]4(C)C(=O)O[C@@H]4O[C@H](CO)[C@@H](O)[C@H](O)[C@H]4O)[C@@H]2CC[C@]1(O[C@@H]1O[C@H](CO)[C@@H](O)[C@H](O[C@@H]2O[C@H](CO)[C@@H](O)[C@H](O)[C@H]2O)[C@H]1O[C@@H]1O[C@H](CO)[C@@H](O)[C@H](O)[C@H]1O)C3`, the “activity change, negative = cytotoxicity” value was 3.44%. For `NC1[C@H]2CN(c3nc4c(cc3F)c(=O)c(C(=O)O)cn4-c3ccc(F)cc3F)C[C@@H]12` (some centres not stated), the “activity change, negative = cytotoxicity” value was 9.01% [at 42.5 µM]. For `COC(=O)C1=C(C)NC(C)=C(C(=O)O[C@@H]2CCCN(Cc3ccccc3)C2)[C@@H]1c1cccc([N+](=O)[O-])c1`, the “activity change, negative = cytotoxicity” value was -3.17% [at 42.5 µM]. With `O=C(/C=C/c1ccccc1)OCCc1ccccc1` the “activity change, negative = cytotoxicity” value was -3.21%. For `C[C@@H]1CC(=O)NN=C1c1ccc(NN=C(C#N)C#N)cc1`, the Potency was “inactive”. With `C[C@@H](O)[C@H]1C(=O)N2C(C(=O)O)=C([C@H]3CCCO3)S[C@H]12` the “activity change, negative = cytotoxicity” value was 0.344% [at 42.5 µM]. With `O=C(Cn1ccnc1[N+](=O)[O-])NCCO` the “activity change, negative = cytotoxicity” value was -0.219% [at 42.5 µM]. With `O=C(/C=C/c1ccc(O)c(O)c1)O[C@@H]1C[C@@](OC(=O)/C=C/c2ccc(O)c(O)c2)(C(=O)O)C[C@@H](O)[C@@H]1O` the “activity change, negative = cytotoxicity” value was -0.389% [at 42.5 µM]. For `O=C1c2ccccc2C(=O)C1c1ccc(Br)cc1`, the “activity change, negative = cytotoxicity” value was -12.6% [at 42.5 µM]. With `Clc1ccc(Nc2nnc(Cc3ccncc3)c3ccccc23)cc1` the “activity change, negative = cytotoxicity” value was -0.109% [at 42.5 µM]. With `OC(CCN1CCCC1)(c1ccccc1)C1CCCCC1` (configuration not stated) the “activity change, negative = cytotoxicity” value was -5.05% [at 42.5 µM]. In the case of `CCn1cc(C(=O)O)c(=O)c2cc(F)c(N3CCNCC3)cc21`, the “activity change, negative = cytotoxicity” value is reported as -0.414% [at 42.5 µM]. For `C=C(C)[C@@H]1CCC2=CCC[C@@H](C)[C@]2(C)C1`, the “activity change, negative = cytotoxicity” value was -3.7%. With `C1COC1` the “activity change, negative = cytotoxicity” value was -0.0138%. With `CC/C=C1/OC(=O)c2ccccc21` the “activity change, negative = cytotoxicity” value was -2.06%. For `CCOc1ccccc1O[C@H](c1ccccc1)[C@H]1CNCCO1`, the “activity change, negative = cytotoxicity” value was 1.4% [at 42.5 µM]. For `Cc1cc(C)cc(N)c1`, the “activity change, negative = cytotoxicity” value was -0.435%. With `CCN(CC)CCNC(=O)COc1ccc(OC)cc1` the “activity change, negative = cytotoxicity” value was 2.71% [at 42.5 µM]. For `NC(=O)c1ccncc1`, the “activity change, negative = cytotoxicity” value was 0.585%. For `Cc1cscn1`, the “activity change, negative = cytotoxicity” value was 1.55%. In the case of `CC1=Nc2ccc3ccccc3c2C1(C)C`, the “activity change, negative = cytotoxicity” value is reported as 0.0972%. For `O=C1Cc2ccccc2N1c1c(Cl)cccc1Cl`, the “activity change, negative = cytotoxicity” value was -2.1%. For `CCC(=O)OC`, the “activity change, negative = cytotoxicity” value was 0.223%. With `C=CCc1ccccc1OCC(O)CNC(C)C` (configuration not stated) the “activity change, negative = cytotoxicity” value was -0.0359% [at 42.5 µM]. For `OC1(c2ccccc2)CCNCC1`, the “activity change, negative = cytotoxicity” value was -2.52% [at 42.5 µM]. In the case of `COC(=O)[C@H]1[C@H]2C[C@@H]3c4[nH]c5cc(OC)ccc5c4CCN3C[C@H]2C[C@@H](OC(=O)/C=C/c2ccc(O)c(OC)c2)[C@@H]1OC`, the “activity change, negative = cytotoxicity” value is reported as 8.7% [at 42.5 µM]. With `O=C(OC(=O)c1ccccc1)c1ccccc1` the “activity change, negative = cytotoxicity” value was -0.634%. For `CCOC(=O)[C@H](CCc1ccccc1)N[C@@H](C)C(=O)N(CC(=O)O)C1Cc2ccccc2C1`, the “activity change, negative = cytotoxicity” value was -0.605% [at 42.5 µM]. For `C[C@H]1c2cccc(O)c2C(O)=C2C(=O)[C@]3(O)C(O)=C(C(N)=O)C(=O)[C@@H](N(C)C)[C@@H]3[C@@H](O)[C@@H]21`, the “activity change, negative = cytotoxicity” value was 4.32% [at 42.5 µM].

Experiment: qHTS assay to identify small molecule agonists of the sonic hedgehog signaling (Shh) pathway - cell viability counter screen (AID 1259366); note: potency is the fitted concentration of half-maximal effect
Conditions: NIH/3T3 Gli1-Luc viability, CellTiter-Fluor, 24 h; series mostly up to 92.4 µM; viability change, negative = cytotoxic: at the top concentration
Summary of the method: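 Same-well cytotoxicity read. Gli1-Luc reporter 3T3 cells; compounds 24hr, 37C/5% CO2; CellTiter-Fluor fluorescence.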
In the case of `CCCCCCCC/C=C\CCCCCCCCCCCC(=O)O`, the “viability change, negative = cytotoxic” value is reported as 0.649%. For `CC(=O)OCC(=O)NCCCOc1cccc(CN2CCCCC2)c1`, the “viability change, negative = cytotoxic” value was 5.02% [at 42.5 µM]. For `O=C1Cc2cc(Cl)ccc2N1`, the “viability change, negative = cytotoxic” value was 1.85% [at 42.5 µM]. For `Cc1cc(O)c(C)c(C)c1O`, the “viability change, negative = cytotoxic” value was 1.35% [at 42.5 µM]. For `C/C=C/C=C/C=O`, the “viability change, negative = cytotoxic” value was -5.98%. In the case of `CN(C)CCN1C(=O)c2ccccc2N(C)c2ccccc21`, the “viability change, negative = cytotoxic” value is reported as -14.6% [at 42.5 µM]. With `CCCCCCC(C)(C)C(=O)O` the “viability change, negative = cytotoxic” value was 3.87%. With `C=C1C[C@@]23CC[C@H]4[C@@](C)(CCC[C@@]4(C)C(=O)O[C@@H]4O[C@H](CO)[C@@H](O)[C@H](O)[C@H]4O)[C@@H]2CC[C@]1(O[C@@H]1O[C@H](CO)[C@@H](O)[C@H](O[C@@H]2O[C@H](CO)[C@@H](O)[C@H](O)[C@H]2O)[C@H]1O[C@@H]1O[C@H](CO)[C@@H](O)[C@H](O)[C@H]1O)C3` the “viability change, negative = cytotoxic” value was 0.355%. With `NC1[C@H]2CN(c3nc4c(cc3F)c(=O)c(C(=O)O)cn4-c3ccc(F)cc3F)C[C@@H]12` (some centres not stated) the Potency was 21.1 µM (active). For `O=C(/C=C/c1ccccc1)OCCc1ccccc1`, the “viability change, negative = cytotoxic” value was 4.04%. With `C[C@@H]1CC(=O)NN=C1c1ccc(NN=C(C#N)C#N)cc1` the Potency was 13.3 µM (active). For `C[C@@H](O)[C@H]1C(=O)N2C(C(=O)O)=C([C@H]3CCCO3)S[C@H]12`, the “viability change, negative = cytotoxic” value was 2.31% [at 42.5 µM]. With `O=C(/C=C/c1ccc(O)c(O)c1)O[C@@H]1C[C@@](OC(=O)/C=C/c2ccc(O)c(O)c2)(C(=O)O)C[C@@H](O)[C@@H]1O` the “viability change, negative = cytotoxic” value was -5.79% [at 42.5 µM]. For `O=C1c2ccccc2C(=O)C1c1ccc(Br)cc1`, the “viability change, negative = cytotoxic” value was -15.3% [at 42.5 µM]. For `CCn1cc(C(=O)O)c(=O)c2cc(F)c(N3CCNCC3)cc21`, the “viability change, negative = cytotoxic” value was 2.56% [at 42.5 µM]. In the case of `C=C(C)[C@@H]1CCC2=CCC[C@@H](C)[C@]2(C)C1`, the “viability change, negative = cytotoxic” value is reported as -17.1%. With `C1COC1` the “viability change, negative = cytotoxic” value was -1.32%. In the case of `Cc1cc(C)cc(N)c1`, the “viability change, negative = cytotoxic” value is reported as 1.75%. In the case of `CCN(CC)CCNC(=O)COc1ccc(OC)cc1`, the “viability change, negative = cytotoxic” value is reported as 0.141% [at 42.5 µM]. With `CS(=O)(=O)c1ccc(-c2cn3ccccc3n2)cc1` the “viability change, negative = cytotoxic” value was 9.19% [at 42.5 µM]. With `NC(=O)c1ccncc1` the “viability change, negative = cytotoxic” value was 1.9%. In the case of `CCOc1cccc(-n2cc(C(=O)N3CCN(c4cc(C(=O)O)c5ccccc5c4)CC3)nc2-c2ccc(C)cc2)c1`, the “viability change, negative = cytotoxic” value is reported as 4.56%. For `O=C1Cc2ccccc2N1c1c(Cl)cccc1Cl`, the “viability change, negative = cytotoxic” value was -17.6%. In the case of `CCC(=O)OC`, the “viability change, negative = cytotoxic” value is reported as 4.99%. For `C=CCc1ccccc1OCC(O)CNC(C)C` (configuration not stated), the “viability change, negative = cytotoxic” value was -26.4% [at 42.5 µM]. In the case of `OC1(c2ccccc2)CCNCC1`, the “viability change, negative = cytotoxic” value is reported as 3.96% [at 42.5 µM]. With `COC(=O)[C@H]1[C@H]2C[C@@H]3c4[nH]c5cc(OC)ccc5c4CCN3C[C@H]2C[C@@H](OC(=O)/C=C/c2ccc(O)c(OC)c2)[C@@H]1OC` the “viability change, negative = cytotoxic” value was 1.73% [at 42.5 µM]. With `O=C(OC(=O)c1ccccc1)c1ccccc1` the “viability change, negative = cytotoxic” value was 3.91%. With `CCOC(=O)[C@H](CCc1ccccc1)N[C@@H](C)C(=O)N(CC(=O)O)C1Cc2ccccc2C1` the “viability change, negative = cytotoxic” value was -0.965% [at 42.5 µM].
